In PubChem BioAssay AID485290 (National Center for Advancing Translational Sciences (NCATS), 2010):
Several values for one entry are separate records, joined by “and”; a condition that tells them apart may be missing. Identical values can stand only once. In all, about 350,000 compounds went through this assay and about 990 (0.28%) were called active. Another 2% or so got no clear call; they are omitted. This is one part of a sample in which actives are shown more often than they occur. Calls come from the whole dose curve; as a rule, active = well fitted inhibition curve with a large enough effect; inconclusive = small, poorly fitted or top-dose-only effect; inactive = no such curve, though single readings can be large or run the other way. The source holds several records for some structures; these can differ, active in one and inactive in another.

Each compound was assayed against Tyrosyl-DNA phosphodiesterase 1 (Homo sapiens) (UniProt Q9NUW8) (assay: qHTS Assay for Inhibitors of Tyrosyl-DNA Phosphodiesterase (TDP1)). Settings: recombinant TDP1, AlphaScreen DNA substrate cleavage; series mostly up to 130 µM.
Text: NIH Molecular Libraries Probe Production Network [MLPCN]
NIH Chemical Genomics Center [NCGC]
Assay Provider: Yves Pommier and Christophe Marchand, National Cancer Institute
Assay Title: qHTS Assay for Inhibitors of Tyrosyl-DNA Phosphodiesterase (TDP1); note: nearly all actives have a fitted effect of over 40% in size
Human tyrosyl-DNA phosphodiesterase I (Tdp1) is a rational anticancer target because this enzyme is involved in the repair of DNA lesions created by the trapping of human DNA topoisomerase I (Top1) following treatment by anticancer agents such as camptothecins. Recombinant Tdp1 was expressed and purified from E. coli in the laboratory (Anthony et al, Nucleic Acids Research, 2007, Vol. 35, 4474-4484). A Tdp1 DNA substrate bearing a 5' biotin and a 3' phospho-tyrosine was obtained by custom synthesis. This oligonucleotidic DNA substrate was subsequently coupled to a fluorescein isothiocyanate (FITC) group via the free amino group present on the phospho-tyrosine. Tdp1 was screened against the NCGC small molecule library using the AlphaScreen (AS) detection method in which a streptavidin donor AS bead is bound at the 5' end and an anti-FITC AS acceptor bead is bound at the 3' end of the DNA oligonucleotidic substrate. In the presence of Tdp1, the enzyme cleaves the tyrosine-FITC group, leaving a 3' end phosphate on the DNA substrate. This cleavage reaction results in a loss of signal in AS.
[1] 3 ul of buffer is dispensed in columns 3 & 4 as negative control (no enzyme and maximum signal),
[2] 3 ul of enzyme (1 nM final) is dispensed in columns 1,2, 5-48,
[3] 1 ul of substrate (15 nM final) is dispensed throughout the plate,
[4] 1 ul of AS donor/acceptor bead mix (10 ug/ml final) is dispensed throughout the plate
3 ul of Tdp1 enzyme is dispensed to 1536-well Kalypsys black solid bottom plates. Compounds and controls (23 nl) are transferred via Kalypsys Pin Tool. The plates are incubated for 15 min at room temperature, and then 1 ul of substrate is added to start the reaction. After 5 min incubation at room temperature, 1 ul of AS donor/acceptor bead mix is added and the plates are further incubated for 10 min at room temperature. The detection is then performed on a PerkinElmer Envision reader.
Potency is the fitted concentration of half-maximal effect.

Chain of Tyrosyl-DNA phosphodiesterase 1 (Homo sapiens) (Q9NUW8 whole entry, looked up): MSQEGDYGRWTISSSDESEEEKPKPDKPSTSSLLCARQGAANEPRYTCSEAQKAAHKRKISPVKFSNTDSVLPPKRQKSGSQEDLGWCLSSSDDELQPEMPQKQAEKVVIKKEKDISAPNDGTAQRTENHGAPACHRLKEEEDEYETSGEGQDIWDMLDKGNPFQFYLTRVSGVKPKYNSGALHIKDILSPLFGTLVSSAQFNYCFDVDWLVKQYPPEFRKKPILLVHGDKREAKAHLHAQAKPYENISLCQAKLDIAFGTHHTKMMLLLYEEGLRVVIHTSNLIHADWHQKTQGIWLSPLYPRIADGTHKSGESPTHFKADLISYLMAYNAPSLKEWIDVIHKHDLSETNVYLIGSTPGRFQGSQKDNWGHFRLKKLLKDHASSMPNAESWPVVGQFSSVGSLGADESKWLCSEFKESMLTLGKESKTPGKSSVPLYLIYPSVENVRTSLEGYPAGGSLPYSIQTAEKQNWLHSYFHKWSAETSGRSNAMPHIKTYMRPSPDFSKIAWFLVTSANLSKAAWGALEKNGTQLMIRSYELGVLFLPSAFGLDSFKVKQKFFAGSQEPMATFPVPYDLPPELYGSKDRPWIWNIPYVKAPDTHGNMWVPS

Potency, inactive and 50.1 µM (active):
Nc1ccc2c3c(cccc13)C(=O)NC2=O

Potency, inactive:
CCOc1cccc(C(=O)Nc2nnc(S(=O)(=O)N(C)c3ccc(C)cc3)s2)c1
CCn1c(COc2ccccc2)nnc1SCC(=O)NCc1ccco1
CCN(CC)c1nc(C#N)nc(OC)n1
CCc1ccc(NC(=O)CN2CCSc3ccc(S(=O)(=O)N4CCCC4)cc32)cc1
COc1ccc(C(=O)N(Cc2ccccc2)Cc2ccc(OC)c(COc3ccc(NC(C)=O)cc3)c2)c(O)c1
COc1ccc(C(=O)CSc2c(C(C)C)cnc3c2c(=O)n(C)c(=O)n3C)cc1
COc1ccc(C(=O)Nc2cccc(C(=O)OCc3cc(=O)n4c5c(sc4n3)CCCC5)c2)cc1
O=C(Nc1nnc(-c2ccc(Cl)cc2)o1)c1ccccc1Br
COc1ccc(S(=O)(=O)Nc2cccc3cccnc23)c(N)c1
O=C(COc1ccccc1Cl)Nc1ccc2nc(SCC(=O)N3CCCC3)sc2c1
CCOC(=O)C1=C(C)c2ccccc2OC1C(=O)OCC (stereo unspecified)
COc1cccc(C2c3c(ncn(-c4cccc(Br)c4)c3=N)Oc3ccc4ccccc4c32)c1 (stereo unspecified)
CC1(C)C(=O)Nc2ccccc2N1C(=O)COC(=O)Cn1cnc2ccccc2c1=O
O=C(O)CSc1ccc(S(=O)(=O)N2CCCC2)cn1
Cc1nn(C)cc1N1C(=O)c2cccc3c(N)ccc(c23)C1=O
CCOC(=O)N1CCc2c(sc(NCc3cccc(F)c3)c2C(=O)Nc2ccccc2OCC)C1
CCc1nc(-c2cc(S(=O)(=O)N3CCN(c4ccc(OC)cc4)CC3)ccc2OC)no1
CCc1cccc(C)c1N(C(=O)Cn1c(CO)nc2ccccc21)C(C)COC (stereo unspecified)
Cc1cccc(N2CCN(C(=O)c3ccc4c(c3)CCN4S(=O)(=O)c3ccccc3)CC2)c1C
CCOC(=O)c1ccc(NC(=O)c2c(NCc3cccc(OC)c3)sc3c2CCC3)cc1
O=C(NCc1nnc(C(=O)Nc2ccc(C(F)(F)F)cc2Cl)o1)c1ccccc1
Cc1cccc(NC(=O)CN2C(=O)c3ccccc3C2=O)c1C
CN1C(=O)/C(=C\c2ccc(-c3ccccc3)o2)SC1=S
Cc1cc(=O)oc2cc(OC(C)C(=O)NCCc3ccc(S(N)(=O)=O)cc3)ccc12 (stereo unspecified)
COc1ccc(-c2c3c(=O)n(C)c(=O)n(C)c3c3c(C)nc4ccccc4n23)cc1
COc1ccc(C(=O)NCc2cn3ccccc3n2)cc1
CC(O)c1nc2ccccc2n1Cc1ccc([N+](=O)[O-])cc1 (stereo unspecified)
Cc1cnc(NC(=O)CSc2nnc(C)s2)s1
CCOC(=O)c1ccc(NC(=O)c2c(NCc3cccs3)sc3c2CCCC3)cc1
COc1ccc(NC(=O)CCN2C(=O)/C(=C/c3ccc4c(c3)OCO4)SC2=S)cc1
O=C(NCc1ccc2c(c1)CCN2C(=O)c1ccccc1)Nc1cc(F)ccc1F
O=C(OCC#CCSc1nnc(-c2ccco2)o1)c1ccc(F)cc1
Cc1ccc(NC(=O)CCCn2c(=O)c3cccn3c3ccccc32)cc1Cl
CC(=O)Nc1cccc(NC(=O)CSc2nccn2Cc2ccc3c(c2)OCO3)c1
CC(C)c1ccc(NC(=O)c2ccc(Cn3nc(N4CCN(c5ccccc5)CC4)ccc3=O)o2)cc1
CC(Nc1ncnc2ccc(-c3ccc4c(c3)OCO4)cc12)c1ccco1 (stereo unspecified)
OC[C@@H]1O[C@H](n2cnc3c(SCc4ccccc4)ncnc32)[C@H](O)[C@H]1O
CCN(CCCNC(=O)c1ccc(Sc2ccc(C)cc2)c(NC(C)=O)c1)c1cccc(C)c1
O=C(O)c1ccc2c(c1)N(Cc1ccc(F)cc1)C(=O)c1ccccc1S2=O (stereo unspecified)
COc1ccc(-c2cn3nc(N4CCCC(C(=O)NCCCOC(C)C)C4)sc3n2)cc1 (stereo unspecified)
CCOC(=O)C1=C(C)N=C2c3ccccc3C(=O)C2C1c1ccc(Br)cc1 (stereo unspecified)
O=C(O)CCC(=O)N(Cc1ccccc1)Cc1ccccc1
O=C1CC(c2ccccc2)CC2=C1C(c1ccco1)n1nc(C(F)(F)F)nc1N2 (stereo unspecified)
O=C(NCCCO)C(=O)Nc1c2c(nn1-c1ccccc1)CSC2
Cc1nnc(SCC2=C(C(=O)O)N3C(=O)C(NC(=O)Cn4nc(C)c(Cl)c4C)C3SC2)s1 (stereo unspecified)
CN(C)S(=O)(=O)c1cccc(-c2nn(-c3ccccc3)cc2/C=C2\SC(=S)N(CC(=O)O)C2=O)c1
CCCCCC(=O)Nc1ccc(S(=O)(=O)Nc2ccc(Cl)nn2)cc1
Cc1cccc(Nc2nc(-c3ccccc3)cs2)n1
CCCOc1ccc(NC(=O)CC2C(=O)N(c3ccccc3)C(=O)N2Cc2ccco2)cc1 (stereo unspecified)
O=C(Nc1ccc(F)cc1F)c1ccc2c(=O)n3c(nc2c1)CCCCC3
Cc1nn2c(=O)cc(COC(=O)c3cccc(NC(=O)COc4ccccc4Cl)c3)nc2s1
Cc1noc(C)c1-c1ccc2ncnc(NCc3ccc(F)c(F)c3)c2c1
COc1cc(C(=O)NCCc2csc3nc(-c4ccccc4C)nn23)cc(OC)c1OC
CCSc1nnc(NC(=O)c2cc(=O)c3cc(C)c(C)cc3o2)s1

Potency, active:
Cc1ccc(Nc2nc(N3CCOCC3)nc(N3CCOCC3)n2)cc1Cl 22.4 µM
CN(C)C(CNC(=O)c1ccc(OCc2cn3ccccc3n2)cc1)c1ccco1 (stereo unspecified) 14.1 µM
Cc1nnc(SCC(=O)Nc2ccc(S(=O)(=O)Nc3ccc(Cl)nn3)cc2)s1 39.8 µM
CCOCN(C(=O)Cn1c(C(C)O)nc2ccccc21)c1c(C)cccc1CC (stereo unspecified) 89.1 µM
O=C(COC(=O)CCC(=O)c1cccs1)NCc1ccco1 22.4 µM
NC(=O)CSc1nnc(NC(=O)c2ccc(Br)o2)s1 56.2 µM
O=c1nc(N/N=C/c2ccco2)cn[nH]1 31.6 µM
C=CC1=C(C(=O)O)N2C(=O)[C@@H](NC(=O)/C(=N\OCC(=O)O)c3csc(N)n3)[C@H]2SC1 14.1 µM
C=Cc1ccc(C(=O)N2CCCC(CCC(=O)N3CCN(c4ccccn4)CC3)C2)cc1 (stereo unspecified) 1.26 µM
C=C1c2cccc(OC)c2O[C@H](C(=O)OCC)[C@@H]1CCCCCC 35.5 µM
CCOC(=O)C1=NO[C@@]2(C=C(Br)C(=O)[C@H]3O[C@H]32)C1 8.91 µM
